Data published in PubChem BioAssay AID1159580 (chemical genetic matrix, 2015).
“And” between values parts separate entries of the source, which are not always exact repeats. Equal values may be shown once. Out of some 5,500 compounds screened, about 2,000 (36%) were called active. Roughly 18% stayed inconclusive and do not appear here. Cut-off read from the data, not from the text of the source: active = normalized growth mostly below about 0.91 (no sharp cut-off); inconclusive = no clear call, values can overlap the other calls; inactive = mostly above about 0.92. This is one part of the list.

Test: chemical genetic growth profiling, strain panel (AID 1159580);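 note: tested at 20 µM; growth read once vehicle control cultures reached saturation at 30 °C; 1 = growth at the plate median or of vehicle wells; lower values mean less growth of the strain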
Conditions: S. cerevisiae deletion strains, growth OD

Measured: normalized growth

CC(C)NC[C@H](O)COc1cccc2ccccc12
inactive: locus YAL021C, strain ccr4, stronger effect = lower value 0.985 | locus YAL026C, strain drs2, stronger effect = lower value 1 | locus YAL030W, strain snc1, stronger effect = lower value 0.986 | locus YBL061C, strain skt5, stronger effect = lower value 0.984 | locus YBR009C, strain hhf1, stronger effect = lower value 0.98 | locus YBR021W, strain FUR4, stronger effect = lower value 0.997 | locus YBR023C, strain chs3, stronger effect = lower value 0.99 | locus YBR171W, strain sec66, stronger effect = lower value 0.989 | locus YBR229C, strain ROT2, stronger effect = lower value 1.01 | locus YBR231C, strain swc5, stronger effect = lower value 0.989 | locus YBR279W, strain paf1, stronger effect = lower value 0.99 | locus YCL011C, strain gbp2, stronger effect = lower value 0.993 | locus YCL016C, strain dcc1, stronger effect = lower value 0.991 | locus YCL029C, strain bik1, stronger effect = lower value 1.02 | locus YCL061C, strain MRC1, stronger effect = lower value 0.994 | locus YCL069W, strain vba3, stronger effect = lower value 0.993 | locus YCR088W, strain abp1, stronger effect = lower value 0.991 | locus YDL005C, strain med2, stronger effect = lower value 0.981 | locus YDL035C, strain GPR1, stronger effect = lower value 0.993 | locus YDL040C, strain nat1, stronger effect = lower value 0.992 | locus YDL074C, strain BRE1, stronger effect = lower value 1.02 | locus YDL101C, strain DUN1, stronger effect = lower value 1.01 | locus YDL134C, strain PPH21, stronger effect = lower value 0.979 | locus YDL185W, strain tfp1, stronger effect = lower value 1.03 | locus YDL192W, strain arf1, stronger effect = lower value 1.02 | locus YDR001C, strain nth1, stronger effect = lower value 0.991 | locus YDR069C, strain doa4, stronger effect = lower value 1 | locus YDR101C, strain arx1, stronger effect = lower value 1 | locus YDR137W, strain rgp1, stronger effect = lower value 1 | locus YDR159W, strain sac3, stronger effect = lower value 0.976 | locus YDR162C, strain NBP2, stronger effect = lower value 1 | locus YDR195W, strain ref2 0.962 | locus YDR297W, strain sur2, stronger effect = lower value 1.01 | locus YDR318W, strain mcm21, stronger effect = lower value 1.02 | locus YDR334W, strain swr1, stronger effect = lower value 0.999 | locus YDR335W, strain msn5, stronger effect = lower value 0.991 | locus YDR388W, stronger effect = lower value 1.02 | locus YDR392W, strain spt3, stronger effect = lower value 0.943 | locus YDR502C, strain sam2, stronger effect = lower value 1 | locus YEL003W, strain gim4, stronger effect = lower value 1 | locus YEL037C, strain rad23, stronger effect = lower value 1.02 | locus YEL061C, strain CIN8 (second series), stronger effect = lower value 0.993 | locus YEL061C, strain CIN8, stronger effect = lower value 1.01 | locus YER015W, strain faa2, stronger effect = lower value 0.969 | locus YER016W, strain bim1, stronger effect = lower value 0.986 | locus YER110C, stronger effect = lower value 1.02 | locus YER111C, strain swi4, stronger effect = lower value 0.986 | locus YER155C, strain BEM2 (second series), stronger effect = lower value 0.98 | locus YER155C, strain BEM2, stronger effect = lower value 1.01 | locus YER167W, strain BCK2, stronger effect = lower value 1 | locus YFR010W, strain ubp6, stronger effect = lower value 1.01 | locus YGL078C, strain dbp3, stronger effect = lower value 1.01 | locus YGL086W, strain mad1, stronger effect = lower value 0.994 | locus YGL167C, strain pmr1, stronger effect = lower value 0.982 | locus YGL173C, strain kem1, stronger effect = lower value 0.993 | locus YGL227W, strain vid30, stronger effect = lower value 0.992 | locus YGL240W, strain doc1, stronger effect = lower value 0.977 | locus YGL248W, strain PDE1, stronger effect = lower value 1.01 | locus YGL253W, strain hxk2, stronger effect = lower value 1 | locus YGR078C, strain PAC10, stronger effect = lower value 1.01 | locus YGR135W, strain pre9, stronger effect = lower value 1.02 | locus YGR252W, strain gcn5, stronger effect = lower value 0.992 | locus YHR013C, strain ard1, stronger effect = lower value 0.953 | locus YHR027C, strain rpn1, stronger effect = lower value 0.988 | locus YHR030C, strain SLT2, stronger effect = lower value 1.01 and 1.06 | locus YHR079C, strain IRE1 (second series), stronger effect = lower value 1.02 | locus YHR079C, strain IRE1, stronger effect = lower value 1.08 | locus YHR094C, strain hxt1, stronger effect = lower value 1.02 | locus YHR129C, strain ARP1, stronger effect = lower value 1.01 | locus YHR142W, strain chs7, stronger effect = lower value 1.01 | locus YHR200W, strain rpn10, stronger effect = lower value 1.02 | locus YIL066C, strain RNR3, stronger effect = lower value 1.01 | locus YIL073C, strain SPO22, stronger effect = lower value 1.04 | locus YIL125W, strain kgd1, stronger effect = lower value 1.02 | locus YIR030C, strain dcg1, stronger effect = lower value 1.03 | locus YJL092W, strain hpr5, stronger effect = lower value 0.993 | locus YJL095W, strain BCK1 (second series), stronger effect = lower value 0.987 | locus YJL095W, strain BCK1, stronger effect = lower value 1.01 and 1.02 | locus YJL115W, strain asf1, stronger effect = lower value 0.987 | locus YJL129C, strain trk1, stronger effect = lower value 1.01 | locus YJL134W, strain LCB3, stronger effect = lower value 1.01 | locus YJL154C, strain vps35, stronger effect = lower value 0.992 | locus YJL164C, strain tpk1, stronger effect = lower value 0.989 | locus YJL166W, strain qcr8, stronger effect = lower value 0.983 | locus YJL168C, strain set2, stronger effect = lower value 1.02 | locus YJL187C, strain SWE1 (second series), stronger effect = lower value 1.01 | locus YJL187C, strain SWE1, stronger effect = lower value 0.984 | locus YJR043C, strain POL32, stronger effect = lower value 1.01
